Screening data as filed in PubChem BioAssay.
ELG1 DNA repair = blocks ELG1-dependent DNA repair in HEK293T cells | HEK293T ELG1-luciferase reporter, luminescence, 16 h; DNA damage induced by 5-fluorouridine | Potency, µM (highest dose often 46.1 µM), hits mostly inhibitors | actives 2.3% (n = 330,000); also: nearly all actives have a fitted effect of over 55% in size
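5-Fluorouridine DNA damage + compound/DMSO, 2,000 cells/well, 16 h, 37 °C/5% CO2. ONE-Glo, 30 min RT, luminescence. Readout = decrease in reporter signal.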
NPC1 prom act = activates the NPC1 promoter | Huh7 NPC1 promoter luciferase reporter, 24 h | Potency, µM (series often up to 9.22 µM), actives largely listed as activators | actives 2.4% (n = 320,000); also: nearly all actives have a fitted effect of over 60% in size
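Luminescence read-out of NPC1 promoter-driven luciferase in stably transfected Huh7 cells; compounds delivered in DMSO and left 24 h at 37C, 5% CO2, qHTS titration format.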
ELG1 genotox = induces genotoxicity in HEK293T cells with luciferase-tagged ELG1. Potency, µM (top dose mostly 46 µM), hits mostly activators. HEK293T ELG1-luciferase reporter, luminescence, 16 h. actives 1.3% (n = 330,000); also: nearly all actives have a fitted effect of over 60% in size
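Genotoxicity was scored as increased ELG1-luciferase reporter signal, measured by ONE-Glo luminescence (30 min, room temperature). Compound or vehicle exposure of the HEK293T reporter cells lasted 16 hr at 37°C.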
SMN2 splice up = SMN2 splice variant enhancement; HEK293 SMN2-luciferase splicing reporter, luminescence, 30-36 h; Potency, µM (highest dose often 46.1 µM), most hits filed as activators; actives 2.8% (n = 210,000); AID 1458; also: nearly all actives have a fitted effect of over 55% in size
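HEK293 cells carry an SMN2 […]–luciferase reporter in which exon 7 inclusion puts luciferase in frame. Cells were plated 10-12 h before compound addition, then incubated 30-36 h at 37C. ONE-Glo luminescence was read; sodium butyrate at 4.5 mM final served as control.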
Rab9 promoter act = Rab9 promoter activation; Huh7 Rab9 promoter-luciferase reporter, luminescence, 24 h; Potency, µM (titrated, usually from 9.22 µM), actives largely listed as activators; actives 2.8% (n = 320,000); AID 485297; also: nearly all actives have a fitted effect of over 60% in size
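Cells were plated at 1500 per well in reduced-serum medium with 10% FBS and left 2 h. Compound in DMSO was then added for 24 h at 37 °C. Reporter signal was read by luminescence after 10 min with luciferase detection reagent.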
FLuc modulator = inhibits or activates purified firefly luciferase, miR-21 counter-screen. P08659. purified FLuc, Km substrates, luminescence inhibition. Potency, µM (highest dose often 57.5 µM), most hits filed as inhibitors. actives 6.9% (n = 360,000). AID 588342; also: nearly all actives have a fitted effect of over 55% in size
Target sequence (P08659 whole entry, looked up): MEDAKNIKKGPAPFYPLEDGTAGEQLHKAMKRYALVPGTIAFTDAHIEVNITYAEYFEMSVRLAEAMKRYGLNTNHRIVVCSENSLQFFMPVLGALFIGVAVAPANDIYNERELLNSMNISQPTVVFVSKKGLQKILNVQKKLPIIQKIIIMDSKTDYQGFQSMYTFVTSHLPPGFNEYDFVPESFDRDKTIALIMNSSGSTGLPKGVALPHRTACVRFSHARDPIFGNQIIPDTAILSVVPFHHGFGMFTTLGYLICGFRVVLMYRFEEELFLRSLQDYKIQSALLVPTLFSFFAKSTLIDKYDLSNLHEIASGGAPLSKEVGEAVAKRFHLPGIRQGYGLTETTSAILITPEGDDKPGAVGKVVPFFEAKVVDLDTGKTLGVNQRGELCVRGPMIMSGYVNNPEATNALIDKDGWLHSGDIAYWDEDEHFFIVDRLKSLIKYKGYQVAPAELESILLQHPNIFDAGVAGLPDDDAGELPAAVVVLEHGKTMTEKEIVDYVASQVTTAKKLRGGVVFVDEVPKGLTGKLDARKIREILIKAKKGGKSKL
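Biochemical qHTS of compounds, final roughly 60 µM downward over six points, against 10 nM purified firefly luciferase using Km concentrations of substrates (10 uM D-luciferin, 10 uM ATP) in Tris acetate pH 7.5 buffer; luminescence output.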
A number is an active result; i = inactive; ? = inconclusive; nt = no result shown; [ ] = another dose, or the depositor's remark. The list is not random: actives were taken first. Their share in the collection is about 9.2%. Calls follow the shape of the dose curve; as a rule, active = well fitted curve in the direction sought with a large enough effect; inconclusive = small, poorly fitted or top-dose-only effect, or another doubt; inactive = no such curve, though single readings can be large; an effect the other way counts as inactive or inconclusive.

SMILES	ELG1 DNA repair	NPC1 prom act	ELG1 genotox	SMN2 splice up	Rab9 promoter act	FLuc modulator
O=c1c2ccccc2nc(/C=C/c2ccc3c(c2)OCO3)n1-c1cccc(O)c1	16.4µM	i	i	i	i	i
O=c1c2ccccc2nc(/C=C/c2ccc(O)cc2)n1-c1cccc(O)c1	?	i	i	i	i	i
O=C(O)Cn1cc(/C=C2\C(=O)NC(=O)N(Cc3ccco3)C2=O)c2ccccc21	i	i	i	i	i	17µM
COc1ccc(OCCOc2cccc(C=C3C(=O)NC(=O)NC3=O)c2)cc1	?	0.32µM	i	nt	0.11µM	8.5µM
CC1=NN(c2ccccc2)C(=O)C1/C=C1/C(=O)NC(=O)N(c2cc(C)cc(C)c2)C1=O (stereo unspecified)	i	i	i	i	i	17µM
CCN1/C(=C\C=C\C2=[N+](CC)c3ccccc3C2(C)C)C(C)(C)c2ccccc21	2.31µM	i	i	i	i	?
NC(=O)Nc1ccc(C(=O)OCC(=O)Nc2ccc(Cl)cc2C(=O)c2ccccc2)cc1	21µM	i	i	i	i	i
CCCCCn1c(=O)c(C(=O)Nc2nc3ccccc3[nH]2)c(O)c2ccccc21	?	i	i	nt	i	i
Cc1cccc(Cn2cccc(C(=O)Nc3nc4ccccc4s3)c2=O)c1	nt	nt	nt	nt	nt	6.01µM
COc1ccc(-c2cc(=O)c3cc(OCC(=O)OC(C)C)ccc3o2)cc1	nt	nt	nt	i	nt	1.9µM
CC1=NN(c2ccccc2)C(=O)C1/C=C1\C(=O)NC(=O)N(c2cc(C)cc(C)c2)C1=O (stereo unspecified)	i	i	i	i	i	9.5µM
C=CCCC#N	nt	nt	nt	i	nt	nt
O=P(Oc1ccccc1)(Oc1ccccc1)C(Nc1ccccc1)c1ccccc1 (stereo unspecified)	21µM	i	i	i	i	i
Nc1c(C(=O)OCc2ccccc2)c2nc3ccccc3nc2n1Cc1cccs1	21µM	i	i	i	i	i
Nc1ccccc1O.O.O=C(O)[C@H]1[O][Sb][O][C@H]1C(=O)O	nt	nt	nt	i[9.22 µM]	nt	nt
CC12CC[C@H]3[C@@H](CCC4(O)C[C@H](O)CCC34/C=N/NC(=O)c3ccccc3F)C1(O)CCC2C1=CC(=O)OC1 (stereo partly specified)	?	i	i	nt	i	i
COc1cc2c(cc1OC)[C@H]1C(=O)c3ccc4c(c3O[C@H]1CO2)C[C@@H](C(C)(C)O)O4	i	nt	i	nt	nt	nt
CCCNC(=O)c1c(N)n(CC2CCCO2)c2nc3ccccc3nc12 (stereo unspecified)	?	i	i	i	i	i
CN(CCOc1ccc(C=C2C(=O)NC(=O)NC2=O)cc1)c1ccccn1	?	i	i	i	i	?
CCc1ccc(CCN2CCCCC2)nc1	nt	nt	nt	i[9.22 µM]	nt	nt
O=C(NCc1ccc(Cl)cc1)C1CCN(C(=O)c2cnn(-c3ccccc3)c2-n2cccc2)CC1	nt	nt	nt	i	nt	i
CN(CC(=O)N1CCc2ccccc21)S(=O)(=O)c1cccs1	?	2.8µM	10µM	11µM	3.5µM	12µM
COc1ccc(C(=O)N/N=C/C23CC[C@@H](O)CC2(O)CC[C@@H]2[C@@H]3CCC3(C)C(C4=CC(=O)OC4)CCC23O)cc1 (stereo partly specified)	?	i	i	nt	i	i
N#CSCC(=O)N1c2ccccc2CCc2ccccc21	?	i	i	i	i	i
COc1cc2c(cc1OC)C(C(=O)N1CCC3(CC1)OCCO3)C(c1ccccc1F)N(C)C2=O (stereo unspecified)	18µM	i	i	i	i	i
SMILES	ELG1 DNA repair	NPC1 prom act	ELG1 genotox	SMN2 splice up	Rab9 promoter act	FLuc modulator
COc1ccc(-n2c(/C=C/c3ccc4c(c3)OCO4)nc3ccccc3c2=O)cc1	23.1µM	i	i	i	i	i
COc1cc(C(=O)Nc2ccc(Br)cc2C(=O)c2ccccc2Cl)cc(OC)c1OC	i	i	i	i	i	i
Clc1ccc(C(c2ccccc2Cl)C(Cl)(Cl)Cl)cc1 (stereo unspecified)	nt	nt	nt	i	nt	nt
CNC(=O)Oc1ccc(C(=O)N2c3ccccc3NC(=O)C2C)cc1 (stereo unspecified)	i	i	i	nt	i	i
CCCCOCCCn1c(N)c(C(=O)OCCOC)c2nc3ccccc3nc21	?	i	i	i	i	i
CCCCn1c(N)c(C(=O)OCC2CCCO2)c2nc3ccccc3nc21 (stereo unspecified)	9.2µM	i	i	?	i	?
CC(=O)Nc1ccc(NC(=O)Oc2ccccc2)cc1	?	i	i	i	i	?
CC(=O)c1ccc(NC(=O)CSc2nc(=O)cc(N)n2-c2ccccc2)cc1	?	i	?	i	?	?
CC1=NN(c2ccccc2)C(=O)C1/C=C1/C(=O)NC(=O)N(c2cccc(C)c2)C1=O (stereo unspecified)	i	i	i	i	i	13µM
C[C@]1(O)CC[C@H]2[C@@H]3[C@@H](O)CC4=CC(=O)CC[C@@]4(C)[C@H]3CC[C@]21C	nt	nt	nt	i[9.22 µM]	nt	nt
COC(=O)C1=C(c2ccc(F)cc2OCc2ccccc2)C[C@@H]2CC[C@H]1N2C(=O)NCc1ccc(N(C)C)cc1	?	i	i	nt	i	i
O=C(N=Nc1c(O)n(C2OC(=O)c3ccccc32)c2ccccc12)c1ccco1 (stereo unspecified)	?	i	i	nt	i	i
CC12CC[C@H]3[C@@H](CCC4(O)C[C@H](O)CCC34/C=N/NC(=O)c3ccc(O)cc3)C1(O)CCC2C1=CC(=O)OC1 (stereo partly specified)	i	i	i	nt	i	19µM
CCC(C)OC(=O)c1c(N)n(Cc2cccs2)c2nc3ccccc3nc12 (stereo unspecified)	?	i	i	?	i	i
Cc1ccc(S(=O)(=O)CC(=O)c2cc(C)c(OC(=O)N(C)C)c(C)c2)cc1	i	i	i	i	i	i
O=C(c1cccc(Cl)c1)C1CCCN(Cc2ccon2)C1 (stereo unspecified)	0.58µM	i	i	nt	i	i
CCCCn1c(O)c(C(C)=NCc2cc(OC)cc(OC)c2)c(=O)[nH]c1=O	23.1µM	i	i	i	i	i
CN(C)C(=O)Cl	nt	nt	nt	i	nt	nt
O=C(O)c1ccccc1Nc1cccc(C(F)(F)F)c1	i	i	i	i	i	15µM
N#CC(C#N)=NNc1ccc(OC(F)(F)F)cc1	nt	nt	nt	i	nt	nt
O=C(Nc1ccc(Cl)c(Cl)c1)O/N=C/c1ccncc1	i	i	i	?	i	i
COc1ccc(-c2nc(CSCC(=O)N3CCN(c4ccc(F)cc4)CC3)c(C)o2)cc1	nt	nt	nt	i	nt	i
COc1ccc(C)cc1NC(=O)c1c(C)nn(Cc2ccccc2)c1Cl	15µM	i	i	i	i	i
O=c1[nH]c(=S)[nH]c(O)c1N=Nc1ccc2c(c1)OCO2	?	?	?	i	2.8µM	4.8µM
COc1ccccc1NS(=O)(=O)c1cc(NC(=O)c2ccc(Cl)nc2)ccc1N1CCCC1	16.4µM	nt	i	nt	nt	nt
Cc1ccc(C(=O)COC(=O)Cc2ccccc2)cc1	i	i	?	nt	i	0.953µM
O=C(Cc1ccccc1)OCC(=O)c1ccccc1	?	i	i	nt	i	6.75µM
COc1ccc(-c2cc(=NCC(=O)O)c3ccccc3o2)cc1	?	i	?	nt	i[1.84 µM]	i
CCOc1ccc2nc(NC(=O)c3cccn(Cc4ccccc4C)c3=O)sc2c1	nt	nt	nt	nt	nt	15.1µM
Cc1ccc(C(=O)COC(=O)c2cccc(NC(=O)c3ccc(Br)cc3)c2)cc1	nt	nt	nt	?	nt	1.2µM
